FBW7 act = activators of human E3 ligase FBW7; Q969H0; AlphaScreen FBW7–phospho-cyclin E peptide binding, activator screen; normalized activity (activation), % at 26.1 µM; 650,000 compounds, 0.13% hits; AID 1259310; in the data active = normalized activity above about 1.9%;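 also: purified mutant Fbw7 with reduced substrate affinity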
MITF primary = human MITF inhibition, primary screen. O75030. AlphaScreen MITF homodimerization, bead proximity signal. inhibition, % at 2.6 µM. 650,000 compounds, 0.91% hits. AID 1259374; in the data active = inhibition above about 50%;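 also: 0% = vehicle wells with protein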
GPR151 activ = activates the human receptor GPR151. 650,000 compounds, 1% hits. PathHunter beta-arrestin GPR151 cells, luminescence. Q8TDV0. activation, % at 11.2 µM; in the data active = activation above about 4.9%;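 also: 0% = median of compound wells and 100% = cells with positive control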
Target sequence (Q8TDV0 whole entry, looked up): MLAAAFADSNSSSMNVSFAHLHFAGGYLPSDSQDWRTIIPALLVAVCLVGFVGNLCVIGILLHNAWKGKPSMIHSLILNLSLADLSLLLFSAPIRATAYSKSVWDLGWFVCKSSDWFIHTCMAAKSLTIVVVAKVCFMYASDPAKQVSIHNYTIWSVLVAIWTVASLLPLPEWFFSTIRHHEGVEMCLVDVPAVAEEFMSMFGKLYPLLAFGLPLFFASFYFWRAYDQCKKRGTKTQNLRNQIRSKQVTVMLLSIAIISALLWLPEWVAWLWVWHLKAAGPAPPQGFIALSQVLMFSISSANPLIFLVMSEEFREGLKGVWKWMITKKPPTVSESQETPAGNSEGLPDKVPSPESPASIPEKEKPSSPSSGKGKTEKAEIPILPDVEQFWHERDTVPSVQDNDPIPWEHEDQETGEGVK
TEAD-YAP inh = TEAD-YAP interaction inhibition; 640,000 compounds, 1.4% hits; inhibition, % at 9.12 µM; HEK-TIYL cells, TEAD-Gal4/YAP UAS-luciferase luminescence; in the data active = inhibition above about 32%;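 also: 0% = median of test compound wells and 100% = reference inhibitor wells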
MITF confirm = confirmation of human MITF inhibitors | shares compounds with MITF primary | AlphaScreen MITF homodimerization, biotin/His-MITF beads | inhibition, % at 2.6 µM | 4,700 compounds, 16% hits;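 active = inhibition above a cutoff derived from the DMSO control wells, cut at about 28% in these data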;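 also: 0% = MITF dimer wells with DMSO only; inhibitors lower the bead chemiluminescence by keeping MITF from dimerizing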
AlphaScreen intf2 = optically interferes with AlphaScreen signal | inhibition, % at 2.6 µM | AID 1259376 | shares compounds with MITF primary | 4,700 compounds, 7.6% hits | LysRS AlphaScreen counterscreen, signal interference, triplicate;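 active = inhibition above a cutoff derived from the DMSO control wells, cut at about 30% in these data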
* marks the source's active call; other numbers are inactive results; · = not tested or not shown. Rows were chosen to be rich in hits. Some 3.5% of all compounds tested hit in one or more screens of this group.

SMILES	FBW7 act	MITF primary	GPR151 activ	TEAD-YAP inh	MITF confirm	AlphaScreen intf2
COc1cc(CN2CCN(S(=O)(=O)c3ccccc3)CC2)cc(OC)c1OC	-0.1	41.8	-0.2	-5.2	·	·
COc1ccc(C)cc1NC(=O)CNCc1ccco1	0.0	52.6*	-0.9	5.7	7.0	9.1
O=C(C1CCCN(Cc2ccccc2F)C1)N1CCCCC1 (configuration not stated)	0.0	69.0*	-1.2	8.9	11.5	17.3
O=C(CNCCN1CCOCC1)Nc1ccccc1N1CCOCC1	0.2	63.9*	-0.2	2.6	-11.9	-9.0
Cc1ccc(CN2CCc3c(cnc(C)c3CNC(=O)CCOc3ccccc3)C2)s1	0.0	19.3	0.8	3.0	·	·
COc1ccc(C(=O)N2CCN(Cc3c[nH]c4ccccc34)CC2)cc1	0.0	76.5*	-0.1	16.4	-11.9	-6.3
COc1ccc(COCC(O)CNCCCn2ccnc2)cc1 (configuration not stated)	0.0	82.5*	-3.5	-1.0	7.6	-9.6
CC(C)(C)c1csc(CN2CCN(CC(=O)Nc3ccc4c(c3)OCO4)CC2)n1	-0.5	79.5*	-1.0	8.6	1.6	2.8
CC1=NN2C(=N)/C(=C\c3cccn3-c3ccc([N+](=O)[O-])cc3)C(=O)N=C2S1	-0.2	6.1	-0.8	4.8	·	·
FC(F)(F)c1cccc(N2CCN(c3ncnc4sc5c(c34)CCCC5)CC2)c1	0.0	6.6	2.0	-3.6	·	·
CC(=O)c1ccc(NC(=O)CSc2nnc3[nH]c(=O)c(C)c(C)n23)cc1	0.0	56.3*	-1.0	6.4	13.2	8.5
O=C(COc1ccc(F)cc1F)Nc1ccc(F)cc1	0.2	9.0	-1.6	-42.6	·	·
CCOC(=O)N1CCN(Cc2ccc3c(c2)OCO3)CC1	-0.1	-17.2	1.0	-8.9	·	·
CCOC(=O)N(CC#N)c1ccc(C)cc1	-0.1	6.2	0.5	-3.8	·	·
O=C(NCc1ccccc1)NC1(C(=O)N2CCCC2)CCCCC1	-0.7	67.5*	-1.4	-1.3	9.4	31.7*
O=C(O)c1ccc(CN2CCN(c3ccc([N+](=O)[O-])cc3)CC2)cc1	0.0	-6.8	-0.4	14.5	·	·
Cc1ccc(C(=O)Cn2nnc(-c3ccc(N)cc3)n2)cc1	0.1	73.0*	-1.4	-0.3	15.6	10.3
COc1cc(/C=N/NC(=O)c2ccco2)ccc1OCc1ccc([N+](=O)[O-])cc1	1.0	30.9	-1.5	-70.6	·	·
Cc1cccc(NC(=O)C2CCCN2C(=O)OC(C)(C)C)c1 (configuration not stated)	0.0	77.5*	-0.5	-6.8	5.4	0.7
O=C(/C=C\Nc1cccc(Br)c1)c1ccccc1	0.1	15.2	1.5	-54.2	·	·
CN(C)c1cccc(Nc2nc(N)c3[nH]cnc3n2)c1	-0.3	17.9	0.5	-4.4	·	·
O=C(Nc1ccc2oc(-c3cccc(Cl)c3Cl)nc2c1)c1cc([N+](=O)[O-])ccc1Cl	0.0	-2.4	-0.4	9.0	·	·
CCc1cccc(NC(=O)C2CCN(c3nc(-c4ccc(OC)cc4)no3)CC2)c1	-0.1	-5.2	1.5	0.7	·	·
CCOC(=O)c1ccc(NC(=O)c2cccc(N3C(=O)c4ccccc4C3=O)c2)cc1	0.0	9.2	1.3	-4.0	·	·
Cc1ccc(Cn2c(=N)n(CC(O)COc3ccc(Cl)cc3)c3ccccc32)cc1 (configuration not stated)	-0.1	64.3*	1.9	2.6	11.3	4.0
SMILES	FBW7 act	MITF primary	GPR151 activ	TEAD-YAP inh	MITF confirm	AlphaScreen intf2
Cc1cc(C(C)(C)C)ccc1OCCOCCN1CCN(C)CC1	-0.1	48.5	0.1	-5.4	·	·
O=C(C(c1ccccc1)c1ccccc1)N1CCN(Cc2ccc(F)cc2)CC1	0.2	61.9*	-1.5	5.8	8.9	22.6
COCc1cc(C)nc2sc(C(=O)c3ccc(F)cc3F)c(N)c12	0.2	-8.5	0.0	-10.4	·	·
COc1cc(/C=c2\sc3nc4c(C)c(C)ccc4n3c2=O)ccc1OCc1ccccc1F	0.0	-10.2	0.3	-8.7	·	·
c1cncc(CN2CCN(Cc3ccncc3)CC2)c1	-0.1	77.3*	1.0	4.5	7.2	0.2
COC(=O)c1cc(OC)c(OC)cc1NC(=S)N1CCCC1	-0.1	2.6	2.4	6.9	·	·
O=C(CNCCCO)Nc1ccccc1N1CCCCC1	-0.1	56.7*	0.3	-2.2	7.1	17.7
C=CCN1CCN(c2ccc(C(C)C)cc2)C1=O	0.4	10.2	0.5	-44.4	·	·
Cc1cc(=O)n(C)c(=O)n1CCCCCCNCc1ccccc1	-0.2	76.7*	0.0	3.6	-8.3	-5.9
COc1ccc(COCC(O)CNCCOCCO)cc1OC (configuration not stated)	0.2	4.7	0.0	-4.0	·	·
COC(=O)c1ccccc1NC(=O)C/C(C)=N/NC(=O)CC#N	0.0	6.7	3.3	1.5	·	·
Cc1cccc(C)c1NC(=O)CNCCN1CCOCC1	0.4	92.3*	-1.3	0.7	-12.2	-4.8
Cc1nc2n(C)c3ccccc3n2c1C(=O)NN	1.6	95.4*	-0.4	54.1*	1.2	1.6
OCCN1CCN(c2cc(-c3ccncc3)nc(-c3ccccc3)n2)CC1	-0.2	-33.1	0.3	-1.4	·	·
O=C(O)C1CCN(c2ncc(-c3ccc(Cl)cc3)cn2)CC1	0.1	60.7*	1.2	-16.8	9.7	9.0
Cc1cccc(NC(=O)CC2Sc3ccc(C(F)(F)F)cc3NC2=O)c1C (configuration not stated)	-0.2	65.7*	0.0	3.5	4.1	-6.7
CCCOc1ccc(C2NC(=O)NC(C)=C2C(=O)OC2CCCCC2)cc1 (configuration not stated)	0.0	11.1	0.5	-2.3	·	·
C/C(=N\NC(=O)C1COc2ccccc2O1)c1ccccc1 (configuration not stated)	0.5	1.2	-1.6	25.4	·	·
CCOc1ccc(CN(CCc2ccc3c(c2)OCO3)Cc2cccnc2)cc1	-0.2	59.7*	0.7	3.6	-3.6	-4.3
CC(=O)Oc1ccc(C(=O)Nc2cccc(F)c2)cc1	0.1	-7.1	-3.6	-40.6	·	·
Cc1nccn1CCOc1ccc(Cl)cc1	0.2	62.9*	-0.7	-18.3	17.6	-6.9
Cn1c(-c2ccc3c(c2)OCO3)cnc1NCc1cccc(F)c1	0.1	54.5*	-0.4	-29.6	-16.4	-6.3
COc1cccc(NC(=O)c2oc3ccccc3c2NC(=O)CC(C)(C)C)c1	0.2	11.1	0.1	12.1	·	·
COc1ccc(-c2c(F)ccc3cnc(Nc4ccc(-n5cnc(N6CCOCC6)n5)cc4)nc23)cc1F	0.5	56.0*	-0.1	-9.8	21.2	25.7

Screening data (PubChem)
